# In ChEMBL document CHEMBL3988442, “University of Dundee, Small-Polar-MMV Screening Library” (2021):
# Among all 48,000 compounds or so, about 13,000 (27%) showed an effect of 50% or more. This is one part of the list.
# System: Wolbachia pipientis
# Assay: Anti-Wolbachia Cell-Based Screen
# Type: functional
# Design: scale not given: in the data most compounds retested in dose-response had high values
# Details: 5 µM
row,Compound,Percent Effect [%]
1,O=C(N1CCCC1)N1CCC[C@]2(C[C@@H](OCc3ccncc3)CO2)C1.O=C(O)C(F)(F)F,-0.7527
2,CCc1nc2n(n1)CC(Nc1cc(C)nc3ncnn13)CC2 (stereo not given),-9.549
3,O=C(NCCn1ccnc1)NCC(c1ccco1)N1CCCC1 (stereo not given),107.9
4,Cc1ccc(CNC(=O)C2CCNC(=O)C2)c(OCCC(C)C)c1 (stereo not given),103.9
5,CCNC(=O)NC(=O)CNC(C)(CC)c1nc(C)cs1 (stereo not given),6.164
6,CC(C)n1nc(Cn2cccc2)c2c1CN(C1CCOCC1)C2.O=C(O)C(F)(F)F,-6.023
7,COCC(=O)N1CCC2(CC1)COc1ccccc1S(=O)(=O)N(C)C2,78.61
8,CN(C)C(=O)N1CCCC2(CCN(c3ccsc3)C2=O)C1 (stereo not given),-73.81
9,CCOCCN1CCN(CCC(=O)N2CCCCC2)CC1C (stereo not given),-8.269
10,CCOC1CC2(CCN(C(=O)COC)CC2)c2cc(C)ccc21 (stereo not given),10.7
11,O=C(NCCC(=O)N1CCCCCCC1)c1ccoc1,130.7
12,CCN1CCc2nc(N3CCOCC3)nc(NC(C)C)c2C1,-4.113
13,CN1CC2(CCN(C(=O)c3[nH]cnc3-c3ccccc3)C2)OC1=O (stereo not given),-16.32
14,CCNC(=O)NC(=O)CNc1cc(C#N)ccc1OCC,107.7
15,Cc1ccoc1C(=O)N(CCN(C)C)Cc1ccccn1,-10.81
16,O=C(NCc1cccc(N2CC=CC2)c1)NCC(F)(F)F,2.139
17,Cn1c(SCC(N)=O)nnc1-c1csc2c1CCCC2,119.7
18,CN(C)c1nccc(N2CCO[C@H]3CN(Cc4nccn4C)C[C@H]32)n1.O=C(O)C(F)(F)F,90.41
19,Cn1ccnc1CN1CCC(F)(F)C2(CCN(c3cccnc3)C2)C1.O=C(O)C(F)(F)F.O=C(O)C(F)(F)F (stereo not given),75.41
20,CCOCCCNc1nc(O)cc(C2CC(=O)N(C)C2)n1 (stereo not given),-9.932
21,CCN(CC)S(=O)(=O)c1ccc(OC)c(NC(=O)CSC)c1,-7.74
22,c1cc(-c2ccn(CCN3CCCC3)n2)cc(-c2nccs2)c1,-3.86

row,Compound,Percent Effect [%]
1,O=C(c1ccc[nH]1)N1CCc2cc(S(=O)(=O)N3CCOCC3)ccc2C1,106.5
2,O=C(O)CN1CCc2onc(C(c3ccccc3)c3ccccc3)c2C1,-16.17
3,CN(Cc1noc(C2CC2)n1)C1CCN(CCc2cccs2)C1 (stereo not given),86.2
4,CN(C)CC1(O)CCCN(C(=O)Cn2nc3ccccc3n2)CC1 (stereo not given),-26.73
5,CCCNC(=O)c1sc(Nc2ccc(Cl)cn2)nc1C,11.67
6,O=C(O)C(F)(F)F.O=C(O)C(F)(F)F.c1cncc(CN2Cc3nccn3CC(Cn3cccn3)C2)c1 (stereo not given),90.07
7,CN1CCN(C(=O)C2SCCc3sccc32)CC1 (stereo not given),-4.064
8,CN(Cc1ccc(Cl)c(F)c1)C(=O)CCc1ccncc1,0.9629
9,CC1CN(C(=O)CN(Cc2ccco2)C2CC2)CCO1 (stereo not given),-3.205
10,O=C(CC1CC1)N1CC[C@H]2OCC[C@@]2(COc2ncccc2F)C1.O=C(O)C(F)(F)F,5.049
11,COCC(=O)N[C@H](C(=O)NC(C)c1cccc(C)c1C)C(C)C (stereo not given in full),4.041
12,CC(C(=O)Nc1ccc2ccccc2c1)N1CCC(n2ccnc2)CC1 (stereo not given),14.62
13,Cc1ccc(F)c2c1CCCN2CC(=O)NC1CCS(=O)(=O)C1 (stereo not given),90.32
14,CC(C)C(=O)N1CCCC(Cc2ccccn2)C1 (stereo not given),90.21
15,CN(CCc1ccccc1)c1cnn(CC(=O)N2CCSCC2)c(=O)c1,-7.275
16,N#Cc1ccc(C(=O)N(C2CC2)C2CC(=O)NC2=O)cc1 (stereo not given),-1.854
17,Cc1nc(C(C)C)sc1C(=O)NCCn1ccnc1,18.45
18,CN(C(=O)OC(C)(C)C)C1CCN(C(=O)c2ccc(Cl)o2)C1 (stereo not given),-6.554
19,CN(C)CC1CN(Cc2coc(-c3ccccc3Cl)n2)CCO1 (stereo not given),-0.3444
20,CCC(CC)NC(=O)CN1CCSCC1,2.417
21,CC(C)N1CCC(CC(=O)NCc2cc(O)ncn2)CC1,-21.37
22,COCCNC(=O)[C@@]12CCO[C@@H]1CCN(Cc1scnc1C)C2.O=C(O)C(F)(F)F,6.926

row,Compound,Percent Effect [%]
1,CCC(C)(NCC(=O)OC)c1nccs1 (stereo not given),-7.626
2,CCOCCN1CCN(CC(=O)N2CCCC2)CC1C (stereo not given),-3.155
3,CC(C)C1CN(C(=O)c2ccccc2)CCS1 (stereo not given),-3.784
4,CCCN(CC(=O)NC)C(=O)c1ccc(-c2nc(C)cs2)cc1,92.57
5,C=C(C)COc1cccc(CNC(CC(C)C)c2ncnn2C)c1 (stereo not given),-17.42
6,Cn1cc(N2CCCC(Nc3ccc4c(c3)CCC(=O)N4)C2=O)cn1 (stereo not given),-0.6283
7,COCc1c(C(=O)O)nnn1Cc1cccc(C(F)(F)F)c1,8.575
8,Cc1ccc2nc(C)c(C)c(C(=O)NCCCn3ccnn3)c2c1,-15.24
9,COc1ccc(CNCC2CC2)cc1F,0.5807
10,Oc1c(F)cc(CNc2cccc(-c3nnc[nH]3)c2)cc1F,3.752
11,Cc1ccc(CN2CCO[C@@H]3C[C@@H](C(=O)NC(C)C)C[C@H]32)o1.O=C(O)C(F)(F)F,-8.614
12,CCOC[C@]12COC[C@H]1CN(Cc1ccc(F)c(F)c1)C2.O=C(O)C(F)(F)F,108.4
13,CCn1nnnc1-c1cccc(NC(=O)CCc2cnn(C)c2)c1,-3.137
14,CCc1cnc(C)nc1NCCN1CCCC(C(N)=O)C1 (stereo not given),3.304
15,COc1ccc(CN2CCCCC2Cn2nc(C)nc2C)cc1F (stereo not given),112.6
16,Cc1nc(CN2C(=O)CC[C@@H]3[C@H]2CCN3C(=O)c2ccno2)cs1,0.107
17,CN1CCC(c2cccc(Cc3ccccc3)n2)CC1,111.8
18,Cc1ccc(S(=O)(=O)Nc2c(C)nc(N3CCCC3)nc2C)cc1,15.76
19,CC(C)(C)c1coc([C@@H]2COCCN2Cc2ccccn2)n1,-4.744
20,CSC(CNS(C)(=O)=O)c1cccc(Cl)c1 (stereo not given),9.109
21,Cc1cc(C(F)(F)F)cc(N2CCC3(CCC(=O)N(CCO)C3)CC2)n1,8.685
